# Compound activity: PubChem BioAssay, National Center for Advancing Translational Sciences (NCATS)
# This is a sample that favours compounds with a hit; in the whole collection about 18% have one here.
# IL-1B inflam inh – inhibitors of inflammasome signaling (IL-1 beta secretion) | THP-1 LPS/ATP IL-1B secretion, AlphaLISA, 16 h; active compounds read low | activity change, % at 57.5 µM | actives 4.7% (n = 360,000); in the data active = activity change below about -50%; inconclusive = mostly about -30% to -49%
#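 THP-1 cells pretreated 1 hr with compounds (up to 57.5 uM final), then stimulated with LPS (250 ng/mL final) plus ATP (1.25 mM final); secreted IL-1B measured by AlphaLISA after 16 hr, decreased signal indicating inhibition.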
# DT40 TDP1 CPT – DT40-hTDP1 cell growth loss with CPT; Potency, µM (top dose mostly 46.2 µM), for the others: at the top dose activity change, negative = growth inhibition, hits mostly inhibitors; chicken DT40 Tdp1-/-;hTDP1 cells + 20 nM CPT, ATP luminescence, 48 h; AID 686979; actives 12% (n = 420,000); note: potency is the fitted concentration of half-maximal effect; nearly all actives have a fitted effect of over 55% in size
#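 Chicken DT40 Tdp1-/- cells complemented with human TDP1, 400 cells/well, exposed to compounds plus 20 nM camptothecin for at least 48 h at 37 C; viability read as ATP content by CellTiter-Glo luminescence.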
# Six1-Eya2 inh – inhibitors of human Six1/Eya2 interaction; Q15475+O00167; AlphaScreen GST-Six1/His-Eya2 binding, biochemical; active compounds read low; activity change, % (test concentration not listed); actives 0.56% (n = 360,000); in the data active = activity change below about -65%; inconclusive = mostly about -30% to -63%
# Target sequence (O00167 whole entry, looked up): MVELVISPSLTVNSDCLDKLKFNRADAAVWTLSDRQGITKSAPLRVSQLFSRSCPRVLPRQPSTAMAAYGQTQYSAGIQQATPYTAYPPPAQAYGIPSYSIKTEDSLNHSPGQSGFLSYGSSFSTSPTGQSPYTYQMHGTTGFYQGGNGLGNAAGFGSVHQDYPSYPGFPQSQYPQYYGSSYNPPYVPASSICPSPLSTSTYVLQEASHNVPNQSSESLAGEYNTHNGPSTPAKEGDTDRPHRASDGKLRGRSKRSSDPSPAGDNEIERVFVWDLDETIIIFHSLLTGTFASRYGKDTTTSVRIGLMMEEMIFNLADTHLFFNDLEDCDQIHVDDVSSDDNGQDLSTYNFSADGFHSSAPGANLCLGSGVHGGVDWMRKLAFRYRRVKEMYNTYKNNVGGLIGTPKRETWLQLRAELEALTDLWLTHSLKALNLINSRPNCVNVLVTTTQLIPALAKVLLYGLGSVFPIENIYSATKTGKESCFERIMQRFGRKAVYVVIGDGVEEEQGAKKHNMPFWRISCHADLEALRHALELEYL
# Target sequence (Q15475 whole entry, looked up): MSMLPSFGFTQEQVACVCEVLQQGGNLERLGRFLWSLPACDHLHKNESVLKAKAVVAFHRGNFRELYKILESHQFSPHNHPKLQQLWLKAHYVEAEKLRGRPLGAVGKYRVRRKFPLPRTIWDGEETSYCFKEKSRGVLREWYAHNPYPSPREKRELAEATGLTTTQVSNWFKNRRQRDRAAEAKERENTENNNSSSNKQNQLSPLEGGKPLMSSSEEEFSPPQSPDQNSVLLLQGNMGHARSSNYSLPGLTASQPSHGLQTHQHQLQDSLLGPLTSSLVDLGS
#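 AlphaScreen with GST-Six1 and His-Eya2 (5X mix: 250 nM and 500 nM), glutathione donor and nickel acceptor beads; buffer 50 mM Tris pH 8.0, 300 mM NaCl, 1 mM TCEP; 1 h at 37 C in the dark.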
# TDP1 block – blocks human tyrosyl-DNA phosphodiesterase 1; Potency, µM (doses to about 130 µM), for the others: at the highest dose activity change, negative = inhibition, usual class: inhibitors; recombinant TDP1, AlphaScreen DNA substrate cleavage; Q9NUW8; actives 0.28% (n = 350,000); note: potency is the fitted concentration of half-maximal effect; nearly all actives have a fitted effect of over 40% in size
#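 Signal: AlphaScreen proximity between streptavidin donor and anti-FITC acceptor beads on intact substrate. Reaction: Tdp1 1 nM, substrate 15 nM final, 5 min RT after 15 min compound preincubation.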
# CtBP-E1A blk – inhibitors of CtBP/E1A interaction; AlphaScreen GST-E1A/His-CtBP binding, 1536-well; active compounds read low; activity change, % (concentration not given with the values); actives 0.49% (n = 340,000); AID 651724; in the data active = activity change below about -65%; inconclusive = mostly about -30% to -63%
#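 Protein mix (5X: 125 nM each GST-E1A, His-CtBP) was incubated with pinned compound 2 h at 37 deg C in dark, in 50 mM Tris pH 8.0 buffer with 300 mM NaCl. Glutathione donor and nickel acceptor beads followed; AlphaScreen signal read after 1 h.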
# TDP1 cell noCPT – qHTS for Inhibitors of human tyrosyl-DNA phosphodiesterase 1 (TDP1): qHTS in cells in absence of CPT; DT40 Tdp1-/- hTDP1 cells, no CPT, ATP luminescence, 48 h; Potency, µM (highest dose often 46.2 µM), without a hit: at the top dose activity change, negative = growth inhibition, actives largely listed as inhibitors; actives 15% (n = 420,000); AID 686978, 2013; note: potency is the fitted concentration of half-maximal effect; nearly all actives have a fitted effect of over 55% in size
#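 Growth of hTDP1-complemented DT40 Tdp1-knockout cells is measured by ATP luminescence after at least 48 hr compound exposure at 37 °C, with DMSO substituting for the 20 nM CPT used in the parallel screen.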
# * = called active by the depositor; i = inactive; u = inconclusive; x = not tested or not shown; [ ] = remark or other dose. Unless noted, calls come from the whole dose curve; as a rule, active = well fitted curve in the direction sought with a large enough effect; inconclusive = small, poorly fitted or top-dose-only effect, or another doubt; inactive = no such curve, though single readings can be large; an effect the other way counts as inactive or inconclusive. % is set by controls: 0 for no effect and ±100 for the full control effect.
SMILES,IL-1B inflam inh,DT40 TDP1 CPT,Six1-Eya2 inh,TDP1 block,CtBP-E1A blk,TDP1 cell noCPT
Cc1cccc(CSc2cn(CC(=O)N3CCCC3)c3ccccc23)c1,x,26µM*,x,5%,x,16µM*
c1ccc2c(c1)nnn2-c1ncnc2sccc12,8,4%,29,-4%,-15,-23%
Cc1ccc(CNC(=O)c2ccc(NS(=O)(=O)c3c(C)noc3C)cc2)cc1,-3,-8%,6,2%,4,-11%
CCCc1cc(N2CCN(c3ccccc3)CC2)n2cnnc2n1,x,u,x,9%,x,-77%
CCCCn1c(=O)[nH]c(=O)c2c1nc(-c1ccc(C)c([N+](=O)[O-])c1)n2CC,-18,u,-11,5%,1,21µM*
Cc1ccc(N2C(=O)CC(C3CCCO3)C2=O)cc1 (stereo unspecified),-3,4%,5,-2%,-1,1%
COc1cc(CNC(=O)c2cc(-c3ccc(OC)cc3C)n[nH]2)cc(OC)c1,-22,u,-11,x,1,-11%
COCCn1c(SCc2ccc(C(=O)OC)o2)nnc1-c1c[nH]c2ccccc12,-17,-20%,-4,8%,1,u
CC(O)(c1cccc(F)c1)c1nc(-c2cc(F)cc(F)c2)cs1 (stereo unspecified),-12,2.9µM*,11,x,12,u
COc1cccc(OCC(=O)N(Cc2nc(-c3ccc(Cl)cc3)no2)C(C)C)c1,-6,8.2µM*,0,5%,6,23µM*
Cc1ccc(S(=O)(=O)N2CCN(c3nn(C)c(=O)n(C)c3=O)CC2)cc1C,-2,7.3µM*,4,1%,-7,u
Cc1ccccc1OCCSc1nc2ccc(NC(=O)c3cccc(F)c3)cc2s1,x,16µM*,x,-4%,x,12µM*
COc1ccccc1NC(=O)c1sc2nc(C)c(C(=O)Nc3ccc(C)cc3C)c(-c3ccccc3Cl)c2c1N,x,3%,x,3%,x,-10%
CCOC(=O)C1=CCN(S(=O)(=O)c2ccc(Br)cc2)C1c1ccc(C)cc1 (stereo unspecified),7,u,18,x,-8,26µM*
COc1ccccc1N(CC(=O)Nc1cccc(C(F)(F)F)c1)S(C)(=O)=O,-5,7%,-3,5%,8,-24%
Cc1c(NC(=O)C(C)Sc2ccc3ccccc3n2)c(=O)n(-c2ccccc2)n1C (stereo unspecified),-15,-8%,2,3%,-1,-24%
O=C(Nc1ccc(N2CCOCC2)cc1)C1CCN(C(=O)OCc2ccccc2)CC1,-12,2%,-13,x,-12,-21%
COc1ccccc1NC(=O)CC1CCCC1,-9,1%,0,2%,9,-2%
NC(=O)c1ccccc1NC(=O)CN1CCN(Cc2ccc(Cl)cc2Cl)CC1,i,u,10,2%,-5,23µM*
Fc1ccc(N/N=C/c2cccnc2)c(F)c1,-26,-18%,-3,7%,-4,6%
COCCn1c(-c2ccc(OC(F)(F)C(F)C(F)(F)F)cc2)nc2c1c(=O)[nH]c(=O)n2CC(C)C (stereo unspecified),-3,21µM*,-5,2%,0,u
CCCCC[C@@H](/C=C/C1C(=O)C=C[C@H]1C/C=C\CCCC(=O)OC)OC(C)=O (stereo partly specified),-101*,9.2µM*,-1,x,3,6.5µM*
COc1ccc(C(=O)/C=C2\NCCc3cc(OC)c(OC)cc32)cc1OC,u,16µM*,-4,x,x,16µM*
COc1cc(/C=C(\C#N)c2nc3ccc(C)cc3[nH]2)cc([N+](=O)[O-])c1O,48,u,-73*,9%,-75*,21µM*
COc1cc2c(cc1OC)-c1cc(Nc3ccc(F)cc3)nc(=O)n1CC2,-51*,u,u,x,x,u
SMILES,IL-1B inflam inh,DT40 TDP1 CPT,Six1-Eya2 inh,TDP1 block,CtBP-E1A blk,TDP1 cell noCPT
Cc1ccc(CNC(=O)C2CCCN(S(=O)(=O)c3c(C)n[nH]c3C)C2)cc1 (stereo unspecified),0,u,16,6%,39,-21%
Cn1ccc(C(=O)N/N=C/c2ccncc2)n1,10,-1%,1,3%,3,15%
N#Cc1ccccc1NC(=O)C(=O)NCC(c1ccc2c(c1)OCO2)N1CCN(c2ccccc2)CC1 (stereo unspecified),x,u,x,4%,x,8.2µM*
CCOC(=O)Nc1ccc2c(c1)Cc1cc([N+](=O)[O-])ccc1-2,-9,u,3,x,1,u
COc1ccc(C(=O)Nc2ccc3c(c2)C(=O)c2ccccc2C3=O)cc1OC,11,10µM*,-15,0%,-8,u
O=C(COC(=O)C12CC3CC(CC(C3)C1)C2)NCCCc1ccccc1,25,2%,17,0%,12,2%
O=c1[nH]c(=S)[nH]c2c1C(c1ccccc1)OC(C1CCCCC1)C2 (stereo unspecified),37,6%,0,x,0,-24%
CC(C)(C)OC(=O)C[C@@H]1C/C=C\C[C@H](CC(=O)N(CCO)Cc2ccccc2)C(=O)N2CCC[C@@H]2COC1=O,-5,-21%,2,1%,7,-23%
CCOc1ccc(NC(=O)C2=C(C)C(=O)OC23CCC(C)CC3)cc1 (stereo unspecified),-18,u,-2,5%,-5,16µM*
Cc1ccc(SC[C@H](C)CN2CC[C@H](C)CCC2=O)cc1,22,13µM*,-2,x,0,18µM*
C=C1C(=O)O[C@@H]2C[C@@H](C)[C@@H]3C=CC(=O)[C@@]3(C)[C@@H](OC(C)=O)[C@H]12,u,0.82µM*,-1,-1%,-2,0.65µM*
O=C(NCc1ccccc1Cl)C1CCN(S(=O)(=O)N2CCCCCC2)CC1,-3,u,2,-4%,1,18µM*
